Compound activity as filed in PubChem.
This is one part of a sample in which hits are shown more often than they occur.
Pf apPOL block: Pf-apPOL DNA polymerase inhibition; Recombinant Pf-apPOL, molecular beacon fluorescence, 1.5 h; inhibition, % at 10 µM; hit rate 0.25% among 210,000; AID 1794808
mHTT-CaM PPI inh: disrupts binding of mutant huntingtin to calmodulin; hit rate 3.6% among 190,000; AlphaScreen His-mHTT/GST-CaM binding, luminescence; P42858; AID 1671202; inhibition, % at 15 µM;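 note: 0% = both proteins with DMSO and 100% = one protein alone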
* = called active by the depositor; · = not tested or not shown; ! = not active in a repeat. Cut-off read from the data, not from the text of the source: active = inhibition above about 50%; inactive = the rest.

SMILES | Pf apPOL block | mHTT-CaM PPI inh
O=C(NCC(F)(F)F)C1CCN(C(=O)c2cc(-c3ccco3)on2)CC1 | 6 | 8
CCc1ccccc1NC(=O)CN1CCC(c2nc(-c3ccc(F)cc3)no2)CC1 | 2 | -1
CCc1nnc(NC(=O)CSc2nnc(-c3ccco3)c(-c3ccco3)n2)s1 | 5 | 65*
FC(F)(F)c1cc(-c2ccccc2)nc(NCc2cccs2)n1 | 6 | -272
CCN1C=C(Cc2cccs2)C2=C(C1)C(c1cccs1)C(C#N)=C(N)O2 (stereo not drawn) | 2 | 72*
O=C(c1ccc(F)cc1F)N1CCN(c2nc(CN3CCCC3)cs2)CC1 | 7 | 18
CCSc1nnc(-c2nn(C)c3c2CN(C(=O)C2CCCC2)CC3)n1C | -7 | -7
CCOC(=O)c1ccc(Oc2c(C)oc3cc(O)ccc3c2=O)cc1 | -3 | 0
COCC(=O)N1CCc2c(c(C(=O)NCc3cccc(C)c3)nn2C)C1 | -3 | -2
Cc1c(C(=O)Nc2cccc(Cl)c2)sc2ncn(Cc3ccccc3F)c(=O)c12 | -13 | -3
CCOc1cc(/C=C2\C(=O)Nc3ccc(Br)cc32)c(Br)cc1OC | 4 | 40
COc1cc(-c2[nH]nc3c2C(c2ccc(C(F)(F)F)cc2)C(C#N)=C(N)O3)cc(OC)c1OC (stereo not drawn) | -13 | 90*
C=C(C)c1cccc(C(C)(C)NC(=O)N2CCCc3ccccc32)c1 | 7 | -6
COc1cccc2c1OC1(CCCCC1)N1N=C(c3ccccc3)CC21 (stereo not drawn) | -4 | 13
Cc1cccc(NC(=O)C(=O)NCc2ccccn2)n1 | -5 | -11
Cc1ccc(Br)cc1N1CCC(C(=O)Nc2cccc(F)c2)C1=O (stereo not drawn) | -7 | 31
CCc1ccc(NC(=O)c2c(C)cc(Cl)nc2Cl)cc1 | -5 | -14
COc1ccc(NC(=O)Cc2cn(C)c3ccccc23)cc1Cl | -2 | 28
O=C1NC(=Nc2ccc(F)cc2)S/C1=C/c1ccc(O)c(O)c1 | 30 | 57*
O=C(Nc1ccc(F)c(F)c1)c1ccc(N2CC3CC(C2)c2cccc(=O)n2C3)c([N+](=O)[O-])c1 (stereo not drawn) | -5 | 22
Cc1ccnc(NS(=O)(=O)c2c(C)cc(C)cc2C)c1 | 4 | 2
CN1CCN(c2ccc(/C=C3\Sc4ccccc4C3=O)cc2[N+](=O)[O-])CC1 | 2 | 72*
Cc1ccc(NC(=O)c2cc3c(CO)cnc(C)c3oc2=Nc2ccccc2F)cc1 | -5 | -2
CCOc1cccc2nnc(NC(=O)c3ccc(C)cc3)n12 | 31 | 51*
COc1cc(C(CCN2CCOCC2)c2c(OC)cc(OC)c3c(-c4ccccc4)cc(=O)oc23)cc(OC)c1OC (stereo not drawn) | -22 | 75*
SMILES | Pf apPOL block | mHTT-CaM PPI inh
Cc1ccc(S(=O)(=O)Nc2cccc3cccnc23)cc1 | -45 | 38
OCCOC1CCCc2oc(-c3ccccc3)c(C#CC3(O)CCCCC3)c21 (stereo not drawn) | -8 | 30
CC(C)Cn1cc2c3c(cccc31)CN(C(=O)NCC1CCCO1)CC2 (stereo not drawn) | -4 | 26
Cc1ccc(N=Cc2cc(Cl)cc([N+](=O)[O-])c2O)cc1 | 11 | 6
COc1ccc(-c2noc(COc3ccc(Cl)cc3Br)n2)cc1 | 5 | -19
CC1CC(=O)Nc2c1c(NC(=O)c1cc(-c3ccc(F)cc3)n[nH]1)nn2C (stereo not drawn) | -7 | 1
COc1cc(C2Nc3ccccc3NC3=C2C(=O)CC(c2ccccc2)C3)cc(OC)c1O (stereo not drawn) | -2 | 5
COc1ccccc1CNC(=O)CSc1nc2nc(C)c(Cc3ccc(C)cc3)c(C)n2n1 | -2 | 16
COc1cc(C2CC(c3ccccc3O)=NN2)ccc1O (stereo not drawn) | 3 | 89*
O=C(O)c1cccc(N=Cc2cc(Cl)cc([N+](=O)[O-])c2O)c1 | 2 | 9
O=C(O)c1ccc(N2N=C(/C=C/c3ccccc3)CC2c2ccccc2)cc1 (stereo not drawn) | 1 | -26
Cn1cc(S(=O)(=O)Nc2cccc(Cl)c2)c2cccnc21 | 10 | -5
CCN1CCN(CC(=O)N2N=C(c3ccc(C)c(C)c3)CC2c2cccn2C)CC1 (stereo not drawn) | 1 | 99*
O=C1CCc2cc(NC(=O)c3ccc(-c4ccccc4)cc3)ccc2N1 | -9 | -3
COc1ccc(N2CC(c3nnc(NC(=O)c4ccc(C)cc4)o3)CC2=O)cc1 (stereo not drawn) | -1 | 50*
COc1ccccc1Nc1ncc2c(n1)CCN(Cc1ccc(F)cc1)C2 | 36 | -8
COc1ccc(CC(=O)N2CCN(c3cccc(Cl)c3)CC2)cc1OC | 2 | 55*
Cn1ccc2c(N3CCCCCC3)cc3c(c21)C1CCC3O1 (stereo not drawn) | 0 | 66*
C=C(C)Cn1c(C(=O)NCC2CCCO2)cc2sc(C)cc21 (stereo not drawn) | -13 | 8
CC(=O)NC(c1ccc([N+](=O)[O-])cc1)c1ccc2cccnc2c1O (stereo not drawn) | -4 | 100*
